Gli-Sufu antag: blocks Gli-Sufu signaling in a luciferase reporter; Sufu-KO-LIGHT fibroblasts, Gli luciferase reporter luminescence; inhibition, % at 5 µM; 340,000 compounds, 0.74% hits; AID 588413;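 active = inhibition above about 55%, limit read from the data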;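 note: 0% = DMSO-treated cells and 100% = wells with medium but no cells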
Beta apoptosis: blocks beta cell apoptosis. 300,000 compounds, 0.8% hits. protection from apoptosis, % (concentration not given with the values). INS-1E cytokine-induced death, ATP luminescence, 48 h; percent of positive-control rescue, neutral wells zero;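 active = Every replicate reaches about 75%, or at least half do and their mean reaches it too, limit read from the data; inconclusive = At least half of replicates reach the limit but their mean does not; inactive = Under half of replicates reach the limit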;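 note: 0% = cytokine-treated negative control wells and 100% = positive control rescue; higher means more ATP so stronger rescue from cytokine killing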
Shn3 3UTR inh: reduces Shn3 3'UTR luciferase signal in osteoblasts | Clone20 osteoblast Shn3 3'UTR firefly luciferase, 24 h | inhibition, % at 12.5 µM | 360,000 compounds, 0.52% hits;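 active = mean inhibition of at least 75% with every replicate also reaching 75%; inconclusive = mean inhibition at least 75% but some replicate below; inactive = mean inhibition below 75%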;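 note: 0% = median of neutral control wells and 100% = pilot-screen positive control compound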
Mdm2 MdmX PPI: disrupts the human Mdm2-MdmX interaction. SaOS-2 split-luciferase Mdm2/MdmX complementation, luminescence. 330,000 compounds, 3% hits. O15151+Q00987. inhibition, % at 8 µM;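 active = inhibition of at least 50% at 8 µM in the primary screen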
Target sequence (O15151 whole entry, looked up): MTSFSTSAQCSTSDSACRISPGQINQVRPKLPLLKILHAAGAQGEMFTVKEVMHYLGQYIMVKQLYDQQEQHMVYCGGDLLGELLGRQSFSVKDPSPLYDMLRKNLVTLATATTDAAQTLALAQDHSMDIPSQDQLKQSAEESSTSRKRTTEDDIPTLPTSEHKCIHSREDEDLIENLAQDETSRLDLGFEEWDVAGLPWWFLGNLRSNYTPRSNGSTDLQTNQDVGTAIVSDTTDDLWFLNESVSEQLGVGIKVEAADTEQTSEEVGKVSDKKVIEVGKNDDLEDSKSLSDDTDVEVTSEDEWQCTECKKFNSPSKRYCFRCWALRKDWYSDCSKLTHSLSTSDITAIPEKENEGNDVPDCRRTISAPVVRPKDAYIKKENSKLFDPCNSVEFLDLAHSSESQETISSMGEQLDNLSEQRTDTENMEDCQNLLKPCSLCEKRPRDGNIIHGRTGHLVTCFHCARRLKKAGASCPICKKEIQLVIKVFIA
Target sequence (Q00987 whole entry, looked up): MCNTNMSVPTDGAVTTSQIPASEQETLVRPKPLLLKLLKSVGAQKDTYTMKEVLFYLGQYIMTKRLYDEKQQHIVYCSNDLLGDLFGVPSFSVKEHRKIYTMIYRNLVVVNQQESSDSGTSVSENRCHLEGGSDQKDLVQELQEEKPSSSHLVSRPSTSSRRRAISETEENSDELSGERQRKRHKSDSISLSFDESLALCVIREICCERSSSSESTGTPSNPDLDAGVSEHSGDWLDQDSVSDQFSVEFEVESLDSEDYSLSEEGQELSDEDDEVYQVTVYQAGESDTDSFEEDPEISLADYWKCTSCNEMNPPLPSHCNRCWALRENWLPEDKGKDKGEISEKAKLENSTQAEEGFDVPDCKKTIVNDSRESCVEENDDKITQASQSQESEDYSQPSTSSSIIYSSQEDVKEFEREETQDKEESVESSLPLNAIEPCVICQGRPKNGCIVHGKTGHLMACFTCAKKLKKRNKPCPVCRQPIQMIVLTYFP
PAX8 reporter: lowers PAX8-driven luciferase in RMG-I cells. inhibition, % at 12.6 µM. RMG-I TPO-luciferase reporter, SteadyGlo, 24 h. AID 652154. 360,000 compounds, 1.2% hits;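 active = mean replicate inhibition at least 60% with every replicate also reaching 60%; inconclusive = only one of the two criteria is met; inactive = mean below 60% and not all replicates reaching 60%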;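 note: luciferase light reporting Pax8 driven TPO promoter activity; plate controls were median of neutral control wells for no effect and mitoxantrone controls for full effect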
CSC inhib: cancer stem cell inhibition; cancer stem cell-like cells viability, luminescence; inhibition, % at 7.5 µM; 300,000 compounds, 1.1% hits; in the data active = inhibition above about 75%; inconclusive = no clear call, values can overlap the other calls; tested in HMLE shEcad cells
Mdm2 MdmX conf: confirmation of human Mdm2/MdmX interaction inhibitors | shares compounds with Mdm2 MdmX PPI | Mdm2-MdmX binding, luminescent assay | inhibition, % at 8 µM | 10,000 compounds, 55% hits; in the data active = inhibition above about 40%
FLuc counter: inhibits full-length luciferase, flagging false Mdm2/MdmX hits. shares compounds with Mdm2 MdmX PPI. SaOS-2 full-length luciferase counterscreen, luminescence. inhibition, % at 8 µM. 6,200 compounds, 77% hits. AID 504607;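 active = mean inhibition at 8 µM reaching about 37%, which flags the compound as non-specific, limit read from the data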;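 note: p53-null SaOS-2 cells with luciferase driven by a doxycycline-inducible promoter; compound on cells about two nights before reading with doxycycline added after day one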
Active calls of the source: *; ? = inconclusive; . = no result shown. Rows were chosen to be rich in hits. Some 4% of all compounds tested hit in one or more screens of this group.

SMILES | Gli-Sufu antag | Beta apoptosis | Shn3 3UTR inh | Mdm2 MdmX PPI | PAX8 reporter | CSC inhib | Mdm2 MdmX conf | FLuc counter
Cc1cccc(C(=O)O/N=C(\N)c2ccc(Br)cc2)c1 | -4 | -2 | -29 | 51* | . | -13 | -8 | .
CN1CCN(C(c2ccc(C(F)(F)F)cc2)c2cc(Cl)c3cccnc3c2O)CC1 (stereo unspecified) | . | 100* | . | 86* | ? | 110* | 81* | 25
CC(C)NC(=O)Nc1ccc2c(c1)CC(=O)N([C@H](C)CO)C[C@@H](C)[C@H](CN(C)Cc1ccccc1)O2 | . | . | . | . | 6 | . | . | .
C=CC(C)(C)c1c2occc2c(O)c2ccc(=O)oc12 | 5 | . | -5 | 18 | . | . | . | .
CCCN1C[C@H](C)[C@H](OC)CN(C)C(=O)c2cc(NC(=O)COC)ccc2OC[C@@H]1C | . | . | . | . | -2 | . | . | .
CCC(=O)Nc1ccc2c(c1)C(=O)N(C)C[C@H](OC)[C@H](C)CN(CCc1ccccc1)[C@@H](C)CO2 | . | . | . | . | 2 | . | . | .
C[C@@H]1CN([C@@H](C)CO)C(=O)Cc2cc(NC(=O)C3CCCCC3)ccc2O[C@H]1CN(C)Cc1ccc(Oc2ccccc2)cc1 | . | . | . | . | 39 | . | . | .
COc1cc(/C=C2\CC/C(=C\c3cc(OC)c(OC)c(OC)c3)C2=O)cc(OC)c1OC | 28 | 8 | 24 | 32 | 5 | 4 | . | .
CC(C)CC(=O)c1c(O)c(C=O)c(O)c2c1O[C@@]1(C)[C@@H](C2)C[C@H]2C[C@@H]1C2(C)C | 10 | 2 | 16 | 59* | 4 | 107* | -3 | .
COCC#Cc1ccc([C@H]2[C@@H](CO)N3C(=O)CN(C(=O)Nc4ccc(F)cc4)C[C@H]23)cc1 | . | . | . | . | -2 | . | . | .
O=C(N[C@H]1CC[C@@H](CCn2cc(-c3ccccc3)nn2)O[C@@H]1CO)c1cnccn1 | . | . | . | . | 8 | . | . | .
CCNC(=O)C[C@@H]1C=C[C@H](NS(=O)(=O)c2ccc(C)cc2)[C@@H](CO)O1 | . | . | . | . | -9 | . | . | .
COc1ccc(S(=O)(=O)N2CCN(C(=S)NCCc3ccccc3)CC2)cc1 | -3 | -5 | 6 | 14 | 16 | -9 | . | .
N#CC1=C2SCC(O)(c3ccccc3)N2C(=O)CC1c1ccccc1F (stereo unspecified) | 22 | 30 | 10 | 87* | 30 | 43 | 83* | 40*
C=CC(=O)Nc1sc2c(c1C(N)=O)CCCC2 | 0 | -29 | 0 | 53* | 80* | 30 | 12 | .
COc1ccc(C(=O)N2C[C@H]3[C@@H](c4ccccc42)[C@H](CO)N3Cc2ccccc2Cl)cc1 | . | . | . | . | 14 | . | . | .
O=C(NC(=S)Nc1ccccc1O)c1ccc(-c2ccc(Cl)cc2)o1 | 22 | -14 | 5 | 27 | . | 26 | . | .
CC1CCCC(C)N1CCCNC(=O)c1cc2c(s1)-c1ccccc1OC2 (stereo unspecified) | 2 | -6 | -1 | 61* | 0 | 22 | 26 | .
Cn1c(O)c(N=Nc2ccccc2)c2ccccc21 | -5 | -3 | -15 | -4 | 40 | -11 | . | .
Cc1cccc(C)c1NC(=O)CN1CCN(CCCC(c2ccc(F)cc2)c2ccc(F)cc2)CC1 | 0 | . | 62 | 60* | 45 | . | 44* | 74*
CCN(CC)C(=O)c1[nH]cnc1C(=O)Nc1ccccc1 | -4 | -2 | 0 | 22 | 4 | -41 | . | .
CN(C)c1ccc(C(=O)OCc2ccccc2)cc1 | -39 | . | -41 | -23 | . | -9 | . | .
CCc1nnc(N/N=C/c2cc(Br)c(O)cc2O)n1N | 5 | -4 | -3 | -5 | 4 | -4 | . | .
N#C/C(=C/c1ccc(Br)o1)C(N)=S | . | 4 | . | 76* | . | 40 | 43* | 64*
COc1ccc(-c2cc(C(=O)Nc3c(C)nn(Cc4ccccc4)c3C)no2)cc1 | 9 | -1 | 48 | 63* | . | 9 | 20 | .
SMILES | Gli-Sufu antag | Beta apoptosis | Shn3 3UTR inh | Mdm2 MdmX PPI | PAX8 reporter | CSC inhib | Mdm2 MdmX conf | FLuc counter
COc1ccc(CN2C[C@H](O)COC[C@H]3O[C@@H](CC(=O)NCc4ccncn4)CC[C@@H]32)cc1 | . | . | . | . | 4 | . | . | .
COc1cc(/C=C/C(=O)c2ccc(Cl)s2)cc(OC)c1O | 12 | -22 | -3 | 65* | . | -13 | 51* | 45*
COc1ccccc1NS(=O)(=O)c1cc(-c2cnc(C3CC3)o2)ccc1C | 13 | 7 | 14 | 53* | 45 | -7 | 46* | 56*
CC(=O)N1[C@H](CO)[C@@H]2c3ccccc3N(C(=O)c3ccccc3)C[C@@H]21 | . | . | . | . | -8 | . | . | .
COc1cc(OC)c(NC2=CC(=O)C(=O)c3ccccc32)cc1Cl | 3 | 120* | 42 | 70* | 93* | 102* | 66* | 46*
COc1ccccc1Nc1c2c(nc3ccccc13)CCC2 | . | 14 | 34 | 56* | 42 | 70 | 53* | 58*
C[C@H]1CN([C@@H](C)CO)C(=O)c2cccc(NS(=O)(=O)c3cccs3)c2O[C@H]1CN(C)CC1CCCCC1 | . | . | . | . | -10 | . | . | .
CC(C)N=c1cc2n(-c3ccc(Cl)cc3)c3ccccc3nc-2cc1Nc1ccc(Cl)cc1 | 16 | 114* | 78 | 97* | 9 | 104* | 94* | 6
CCOc1ccc2nc(SC3CC(=O)N(c4ccc(OC)cc4)C3=O)sc2c1 (stereo unspecified) | -34 | -7 | -17 | 66* | 10 | -5 | -28 | .
CCC(=O)N(C)C[C@H]1Oc2cc(-c3ccc(OC)cc3)ccc2S(=O)(=O)N([C@H](C)CO)C[C@H]1C | . | . | . | . | 12 | . | . | .
COc1cccc(NC(=O)N(C)C[C@@H]2OCc3ccccc3-c3ccccc3C(=O)N([C@@H](C)CO)C[C@@H]2C)c1 | . | . | . | . | -11 | . | . | .
N/C(=N\OC(=O)Nc1ccccc1)c1ncc(C(F)(F)F)cc1Cl | 4 | 0 | -26 | 51* | . | 4 | 4 | .
COC(=O)c1sccc1NC(=O)/C=C/c1ccc(Cl)cc1Cl | -52 | 0 | -53 | 56* | 4 | 12 | -52 | .
CC1=C(C(=O)OCc2ccc3c(c2)OCO3)C(c2ccccc2)NC(=O)N1 (stereo unspecified) | -14 | -15 | 24 | 87* | . | 42 | 91* | 52*
CCN(CC)CCNc1ccc(CO)c2sc3ccccc3c(=O)c12 | 4 | 40 | 2 | 47 | 20 | 32 | . | .
O=[N+]([O-])c1ccc(/C=C/c2ccc3cccc(O)c3n2)cc1 | 4 | 20 | 7 | -109 | -41 | 39 | . | .
COc1cccc2c(SCC(=O)N/N=C/c3ccc(O)cc3O)cc(C)nc12 | 1 | . | 13 | 54* | 40 | . | 46* | 65*
COc1ccc(NS(=O)(=O)c2cc(NC(=O)c3ccc(=O)[nH]c3)ccc2N2CCCC2)cc1 | -4 | 1 | 1 | 82* | 38 | 133* | 73* | 43*

High-throughput results as filed in PubChem.
